# Compound activity as filed in PubChem BioAssay.
# NPC1 promoter act – qHTS Assay for NPC1 Promoter Activators; Huh7 NPC1 promoter luciferase reporter, 24 h; Potency, µM (titrated, usually from 9.22 µM), inactives show at the top dose activation, hits mostly activators; actives 2.4% (n = 320,000); also: % of control where 0% means no effect; nearly all actives have a fitted effect of over 60% in size
#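 Luminescence read-out of NPC1 promoter-driven luciferase in stably transfected Huh7 cells; compounds delivered in DMSO and left 24 h at 37C, 5% CO2, qHTS titration format.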
# Rab9 prom act – qHTS Assay for Rab9 Promoter Activators; Huh7 Rab9 promoter-luciferase reporter, luminescence, 24 h; Potency, µM (series often up to 9.22 µM), for the others: top-dose activation, negative = inhibition, usual class: activators; actives 2.8% (n = 320,000); AID 485297, 2010; also: % of control where 0% means no effect; nearly all actives have a fitted effect of over 60% in size
#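 Steps: seed 1500 Huh7 Rab9-luc cells per well, rest 2 h at 37 °C; add compound in DMSO; incubate 24 h; add luciferase reagent, 10 min ambient; read luminescence.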
# ELG1 genotoxic – qHTS screen for small molecules that induce genotoxicity in human embryonic kidney (HEK293T) cells expressing luciferase-tagged ELG1; HEK293T ELG1-luciferase reporter, luminescence, 16 h; Potency, µM (titrated, usually from 46 µM), for the others: at the top dose activity change, positive = activation, usual class: activators; actives 1.3% (n = 330,000); AID 504466, 2011; also: % of control where 0% means no effect; nearly all actives have a fitted effect of over 60% in size
#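 ELG1-luciferase HEK293T cells, 2,000/well; compound pinned in; 16 hr, 37 °C, 5% CO2; ONE-Glo, 30 min RT; luminescence on CCD imager.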
# ELG1 DNA repair – qHTS screen for small molecules that inhibit ELG1-dependent DNA repair in human embryonic kidney (HEK293T) cells expressing luciferase-tagged ELG1 | HEK293T ELG1-luciferase reporter, luminescence, 16 h; DNA damage induced by 5-fluorouridine | Potency, µM (top dose mostly 46.1 µM), for inactives: at the highest dose activity change, negative = inhibition, usual class: inhibitors | actives 2.3% (n = 330,000) | AID 504467, 2011; also: % is scaled to controls: 0 for no effect and ±100 for the full control effect; nearly all actives have a fitted effect of over 55% in size
#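 DMSO vehicle served as the neutral condition. Each well held 2,000 cells given 5-fluorouridine plus compound; after 16 hr at 37 °C/5% CO2, ONE-Glo was added and luciferase measured 30 min later.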
# SMN2 splice enh – qHTS Assay for Enhancers of SMN2 Splice Variant Expression; HEK293 SMN2-luciferase splicing reporter, luminescence, 30-36 h; Potency, µM (highest dose often 46.1 µM), for inactives: top-dose activity change, positive = activation, usual class: activators; actives 2.8% (n = 210,000); AID 1458, 2008; also: % of control where 0% means no effect; nearly all actives have a fitted effect of over 55% in size
#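 HEK293 cells carry an SMN2 […]–luciferase reporter in which exon 7 inclusion puts luciferase in frame. Cells were plated 10-12 h before compound addition, then incubated 30-36 h at 37C. ONE-Glo luminescence was read; sodium butyrate at 4.5 mM final served as control.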
# FLuc counter – qHTS profiling assay for firefly luciferase inhibitor/activator using purifed enzyme and Km concentrations of substrates (counterscreen for miR-21 project); Luciferin 4-monooxygenase (Photinus pyralis), P08659; purified FLuc, Km substrates, luminescence inhibition; Potency, µM (series often up to 57.5 µM), for the others: at the top dose activity change, negative = inhibition, usual class: inhibitors; actives 6.9% (n = 360,000);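 also: plate controls were vehicle for no effect and reference inhibitor for full effect; nearly all actives have a fitted effect of over 55% in size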
# Target sequence (P08659 whole entry, looked up): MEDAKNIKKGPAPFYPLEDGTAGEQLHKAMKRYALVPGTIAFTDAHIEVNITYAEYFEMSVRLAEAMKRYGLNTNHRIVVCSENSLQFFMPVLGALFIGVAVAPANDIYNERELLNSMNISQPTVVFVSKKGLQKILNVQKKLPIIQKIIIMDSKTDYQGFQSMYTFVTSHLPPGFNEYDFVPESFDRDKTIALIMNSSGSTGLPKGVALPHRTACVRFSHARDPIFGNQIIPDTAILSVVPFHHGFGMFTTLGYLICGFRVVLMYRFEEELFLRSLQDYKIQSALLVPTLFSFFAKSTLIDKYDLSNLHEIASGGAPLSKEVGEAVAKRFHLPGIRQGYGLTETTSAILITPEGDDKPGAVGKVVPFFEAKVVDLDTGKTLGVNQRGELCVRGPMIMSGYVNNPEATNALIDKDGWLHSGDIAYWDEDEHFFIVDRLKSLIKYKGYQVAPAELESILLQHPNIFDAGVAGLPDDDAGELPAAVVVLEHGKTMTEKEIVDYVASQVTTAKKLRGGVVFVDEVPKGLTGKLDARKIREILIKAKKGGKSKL
#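 Purified P. pyralis luciferase, 10 nM final, with Km-level 10 uM D-luciferin and 10 uM ATP in 50 mM Tris acetate pH 7.5, 10 mM Mg acetate, 0.01% Tween-20, 0.05% BSA; 6-point qHTS titration about 60 µM downward; luminescence read.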
# * marks the source's active call; other numbers are inactive results; ? = inconclusive; / = not tested or not shown. This is a sample that favours compounds with a hit; in the whole collection about 9.2% have one here. Calls follow the shape of the dose curve; as a rule, active = well fitted curve in the direction sought with a large enough effect; inconclusive = small, poorly fitted or top-dose-only effect, or another doubt; inactive = no such curve, though single readings can be large; an effect the other way counts as inactive or inconclusive. Potency is read from the fitted curve at half-maximal effect.
SMILES,NPC1 promoter act,Rab9 prom act,ELG1 genotoxic,ELG1 DNA repair,SMN2 splice enh,FLuc counter
Cc1cccc(-c2nn(-c3ccccc3)cc2C(=O)N2CCN(C3CCS(=O)(=O)C3)CC2)c1 (configuration not stated),-2.4%,-6.8%,0.4%,13.6%,/,?
CC1=C(C(=O)Nc2ccccc2C)C(c2ccncc2)n2nc(SCc3ccccc3)nc2N1 (configuration not stated),/,/,/,/,-1.8%,2.2%
CC(=O)Nc1ccc(S(=O)(=O)Nc2cccc(-c3cn4c(n3)SCC4)c2)cc1,0.8%,-9.3%,0.4%,-3.0%,-30.2%,3.6%
CC(C)(C)c1ccc(CNc2ccc([N+](=O)[O-])cn2)cc1,26.1%,?,?,?,?,12µM*
COc1ccc2c(c1)c(=O)c(C(=O)c1ccccc1)cn2CC(=O)Nc1ccc2c(c1)OCO2,/,/,/,/,-1.3%,-6.9%
CCC1CCCCN1C(=O)c1ccc2nc(Cc3ccc(OC)cc3)oc2c1 (configuration not stated),?,3.55µM*,?,?,/,19µM*
CCN(c1ccccc1)c1nc2ccsc2c(=O)s1,7.5%,1.1%,?,0.0%,-10.3%,?
CCc1ncc(/C=C2\C(=O)Nc3ccccc32)[nH]1,?,?,5.6%,?,/,13.5µM*
CC(C)CN(C(=O)CCC(=O)OCC(=O)NCCc1ccccc1)c1c(N)n(CC(C)C)c(=O)[nH]c1=O,2.8%,6.9%,2.0%,6.7%,/,-1.4%
O=C(O)C1C2C=CC(C2)C1C(=O)Nc1cccc(C(F)(F)F)c1 (configuration not stated),-8.7%,0.2%,1.5%,2.1%,/,-1.7%
O=C(c1ccc2c(c1)N(Cc1ccccc1)C(=O)c1ccccc1S2(=O)=O)N1CCc2ccccc21,/,/,/,/,-11.4%,-2.5%
Cc1ccc(-c2nc3cnccn3c2Nc2ccc3c(c2)OCO3)cc1,2.0%,2.4%,-4.5%,?,-2.0%,?
Cc1ccc(-n2nnc(-c3nccn3C)n2)cc1,0.501µM*,0.355µM*,1.83µM*,?,/,1.35µM*
O=C(Nc1ccc(OC(F)F)c(Cl)c1)c1ccccn1,1µM*,0.631µM*,2.31µM*,?,11.2µM*,3.38µM*
Cc1cccc(/C=N/NC(=O)c2ccc3c(c2)OCCO3)c1O,0.891µM*,0.501µM*,0.13µM*,?,/,0.379µM*
O=C(CN1CCCC1)N/N=C/c1c(O)ccc2ccccc12,-28.0%,-34.9%,?,5.17µM*,/,1.1%
N#C/C(=C(/O)c1cccs1)c1nc2ccccc2[nH]1,?,?,-5.0%,-4.2%,/,?
COc1cc(/C=C2/C(=O)NN(c3ccc(Cl)cc3)C2=O)ccc1OC(=O)c1ccco1,-4.1%,-5.8%,9.4%,?,8.4%,23.9µM*
Cc1cc(C)cc(OCc2ccc(C(=O)O)o2)c1,2.6%,0.7%,?,?,?,-18.8%
CC(C)c1ccc(NC(=O)c2ccc(Br)o2)cc1,0.891µM*,0.631µM*,?,?,2.51µM*,2.13µM*
COc1ccc(-c2nnc(N(C)C(=O)c3ccno3)s2)cc1,?,3.16µM*,?,?,11.2µM*,10.7µM*
CCOC(=O)c1[nH]c(C)c(C(=O)NCCC2=CCCCC2)c1C,26.7%,?,?,?,5.6%,-4.7%
COc1ccc(-c2nc(Cn3c(SCc4ccc(F)cc4)nc4cccnc43)c(C)o2)cc1,/,/,/,/,/,10.7µM*
Cc1cc(C)c2c(N=NN3CCCCC3)[nH]nc2n1,20.1%,22.9%,17.3%,?,1.0%,19µM*
CCOc1ccc(OCC)c(Nc2cc(C)nc3nc(C)nn23)c1,-18.8%,-22.6%,0.9%,-5.8%,4.4%,6.6%
SMILES,NPC1 promoter act,Rab9 prom act,ELG1 genotoxic,ELG1 DNA repair,SMN2 splice enh,FLuc counter
O=C(Nc1cccc(C(F)(F)F)c1)Nc1ccc2snnc2c1,/,/,/,/,-27.3%,-7.4%
CC(=O)Nc1cccc(NC(=O)CS(=O)(=O)c2cn(CC(=O)N3CCCC3)c3ccccc23)c1,-6.2%,0.7%,7.4%,0.8%,/,4.7%
CCOC(=O)CN/C=C(\C#N)c1ccccc1,-0.3%,-0.7%,2.4%,9.2%,-8.2%,?
COc1ccc(OC)c(C(=O)N/N=C/c2ccccn2)c1,2.6%,-1.2%,-1.9%,2.8%,/,?
Cc1[nH][nH]c(=O)c1C(c1ccc(-c2cccc(C(=O)O)c2)o1)c1c(C)[nH][nH]c1=O,19.7%,?,13.7%,11.5%,/,15.1µM*
CC(OC(=O)C1=COCCO1)C(=O)Nc1ncc(Cl)cc1Cl (configuration not stated),-1.3%,-1.5%,1.0%,4.4%,/,-1.7%
CCc1nnc(NC(=O)CCC(=O)N2CCN(CCOc3ccc(C)cc3)CC2)s1,-4.8%,-6.0%,-15.2%,23.1µM*,-43.6%,0.2%
CCOC(=O)N1CCC(Nc2ncnc3c2cnn3-c2ccccc2)CC1,-2.4%,20.3%,-4.3%,?,-35.8%,-16.9%
CCN(CC)c1ccc(-c2nc3cnccc3n2C)cc1,3.98µM*,3.98µM*,?,?,?,4.78µM*
Cc1cc(C(=O)CSc2ccccc2)cc(C)c1O,?,-0.1%,?,?,/,19µM*
CC(=O)N(CCC1(c2ccc(C)cc2)CCOC(C(C)C)C1)Cc1ccco1 (configuration not stated),-2.0%,-2.9%,-5.5%,?,/,-10.1%
CN(C)S(=O)(=O)c1ccc(-c2cn3ccccc3n2)cc1,?,2.51µM*,5.8µM*,?,?,5.36µM*
O=C(Nc1ccc(-c2nc3ccccc3o2)c(O)c1)c1cc(-n2cnnc2)ccc1Cl,-8.2%,-5.0%,?,20.6µM*,-101.7%,-14.5%
COc1ccc(Cn2c(CCC(=O)Nc3ccc(Br)c(C)c3)nc3cccnc32)cc1,/,/,/,/,-16.8%,-8.5%
O=S(=O)(c1ccc(Cl)cc1)c1nnn2c1nc(NCc1ccc3c(c1)OCO3)c1sccc12,/,/,/,/,/,1.2%
CCN(C[C@H]1N[C@@](C)(C(=O)OC)[C@H]2C(=O)N(Cc3ccccc3)C(=O)[C@@H]12)C(=O)c1ccc(C(C)(C)C)cc1,/,/,-8.0%,10.3µM*,/,/
Cc1ccc(Cn2c(C(=O)O)c(CNC3CCCCC3)c3ccc(C)cc32)cc1,/,/,/,/,/,-1.8%
Cc1cc(C)cc(OCC(=O)Nc2cccc(S(=O)(=O)NC3=NCCC3)c2)c1,-15.6%,-1.2%,-1.6%,-18.3%,/,-12.2%
